Results reported in PubChem BioAssay (NCATS).
Records with an inconclusive call do not appear. Calls of active or inactive are those of the source. The call rests on the fitted dose curve; in most records, active means well fitted cell-killing curve with a large enough effect; inconclusive means small, poorly fitted or top-dose-only effect; inactive means flat fitted curve, though single readings scatter.

experiment: qHTS of pediatric cancer cell lines to identify multiple opportunities for drug repurposing: Primary screen for U-2 OS cells (AID 1347096); conditions: U-2 OS viability, CellTiter-Glo luminescence, 48 h; series mostly up to 46 µM; activity change, negative = cytotoxic: at the top concentration; further: nearly all actives have a fitted effect of over 50% in size
Source text: Drug repurposing or repositioning has been offered as a strategy for drug development in oncology programs. This approach has special potential for childhood cancers and other rare or orphan diseases, where the expected return on new drug development has been a disincentive to pharmaceuticals.
In this project we exploit the poly-pharmacology of drugs to discover new indications via phenotypic screening of a panel of 19 well-characterized cell lines derived from solid tumors seen in children and adolescents. The goal is to identify approved drugs with previously unrecognized anticancer properties that has the potential to reveal new mechanisms and biological processes involved in carcinogenesis or drug resistance. We employed a titration-based paradigm (quantitative high-throughput screening or qHTS), where all compounds were tested at multiple concentrations for their effect on cell viability. Concentration-response curves (CRCs) were derived directly from the primary screen, and both potency and efficacy values were used to identify compounds with robust bioactivity profiles. We screened the NIH Chemical Genomics Center (NCGC) Pharmaceutical Collection (NPC) and Mechanism Interrogation Plate (MIPE) small molecule collections of approved and investigational compounds against these cell lines; and measured metabolically active cells after 48 hours of compound treatment as a proxy for cell viability.
Assay Submitter: Nathalia J. Martinez, National Center for Advancing Translational Sciences, National Institutes of Health, Rockville, MD, USA; email: natalia.martinez@nih.gov
[1] Shen, M et al. Quantitative high-throughput phenotypic screening of pediatric cancer cell lines identifies multiple opportunities for drug repurposing. Oncotarget 2017 Dec 19;9(4):4758-4772. PMID 29435139.
The cells were obtained from University of North Carolina (UNC), Pediatric Preclinical Testing Program (PPT), and Coriell Institute (CI).
qHTS cell viability assay:
Cells were assayed in growth media at a density of 500-1,000 cells/well. Five microliters of cells were dispensed into 1,536-well, white, solid-bottom, TC-treated plates (Greiner Bio One) using a multidrop dispenser and incubated at 37 degrees C, 5% CO2, under a humidified atmosphere for 5 hours. Twenty-three nanoliters of compounds and controls (neutral control DMSO or positive control bortezomib at final concentration of 2.3 µM) were subsequently transferred by Kalypsys pintool. For primary screens, the MIPE collection was tested at 11-point dilutions (final concentrations range from 0.78 nM to 46 µM) and the NPC collection at 8-point dilutions (final concentrations range from 0.59 nM to 46 µM). Compounds tested in follow-up screens were assayed at 11-point dilutions. Cells were incubated for 48 hours, followed by addition of 3 µL of CellTiter-Glo (Promega). After a 15 min incubation at room temperature, samples were analyzed for luminescence intensity using a ViewLux High-throughput CCD imager equipped with clear filters.
Potency means the concentration at half of the fitted maximal effect.

| Compound | activity change, negative = cytotoxic | Potency |
| --- | --- | --- |
| C/C(=C(\CCOP(=O)(O)O)SC(=O)c1ccccc1)N(C=O)Cc1cnc(C)nc1N | 14.8% [at 4.84 µM] (inactive) |  |
| CNCCC(Oc1ccc(C(F)(F)F)cc1)c1ccccc1 (stereo not given) | -12.8% (inactive) |  |
| Nc1nc2c(ncn2CCC(CO)CO)c(=O)[nH]1 | -4.59% (inactive) |  |
| O=C1OC(OC(=O)c2cccnc2Nc2cccc(C(F)(F)F)c2)c2ccccc21 (stereo not given) | -1.53% (inactive) |  |
| Cc1c(Cl)cccc1Nc1ccccc1C(=O)O | 3.48% (inactive) |  |
| C[C@H]1O[C@@H](n2cc(F)c(=O)[nH]c2=O)[C@H](O)[C@@H]1O | 0.316% (inactive) |  |
| CCCCOc1cc(C(=O)OCCN(CC)CC)ccc1N | -6.32% (inactive) |  |
| CC(C)C(=O)c1c(C(C)C)nn2ccccc12 | 18.8% (inactive) |  |
| C[C@]12C[C@H](O)[C@H]3[C@@H](CCC4=CC(=O)CC[C@@]43C)[C@@H]1CC[C@@H]2C(=O)CO | 1.01% (inactive) |  |
| O=S(=O)(O)NC1CCCCC1 | 11.2% (inactive) |  |
| [Cl][In]([Cl])[Cl] | 16.2% [at 92.7 µM] (inactive) |  |
| CCN(CC)CCNC(C(=O)OCCC(C)C)c1ccccc1 (stereo not given) | -0.87% (inactive) |  |
| O=C1Nc2ccc(Cl)cc2[C@@](C#CC2CC2)(C(F)(F)F)O1 | -15.7% (inactive) |  |
| CN1CCC[C@@H]1Cc1c[nH]c2ccc(CCS(=O)(=O)c3ccccc3)cc12 | 3.9% (inactive) |  |
| CCCCCCCCCCCCOS(=O)(=O)O | 15.5% (inactive) |  |
| O=C1O[C@H]([C@@H](O)CO)C(O)=C1O | 7.91% (inactive) |  |
| N[C@@H](CSSC[C@H](N)C(=O)O)C(=O)O | 6.12% [at 0.597 µM] (inactive) |  |
| C=Cc1c(C)c2cc3[nH]c(cc4nc(cc5nc(cc1[nH]2)C(C)=C5CCC(=O)O)C(CCC(=O)O)=C4C)c(C)c3C=C | -8.44% (inactive) |  |
| CC(=O)OCC(=O)[C@@]1(O)CC[C@H]2[C@@H]3CCC4=CC(=O)CC[C@]4(C)[C@H]3C(=O)C[C@@]21C | -2.36% (inactive) |  |
| COc1ccccc1O | 12.4% [at 92.7 µM] (inactive) |  |

| Compound | activity change, negative = cytotoxic | Potency |
| --- | --- | --- |
| O=C1NC(=O)[C@@]2(CCOc3ccc(F)cc32)N1 | 0.391% (inactive) |  |
| Cc1c(O)cccc1C(=O)N[C@@H](CSc1ccccc1)[C@H](O)CN1C[C@H]2CCCC[C@H]2C[C@H]1C(=O)NC(C)(C)C |  | 21.1 µM (active) |
| CC1CC(OC(=O)C(O)c2ccccc2)CC(C)(C)N1C (stereo not given) | 4.72% (inactive) |  |
| CC1=C(CC(=O)O)c2cc(F)ccc2/C1=C\c1ccc(S(C)=O)cc1 (stereo not given) | -2.3% (inactive) |  |
| O=C(Oc1ccccc1C(=O)O)c1ccccc1O | 10.1% (inactive) |  |
| CCCCOC(=O)c1ccc(O)cc1 | 3.95% (inactive) |  |
| CCCCCCCCCCCCCCCC(=O)NCCO | 2.58% (inactive) |  |
| COc1cc2[nH]c(=O)[nH]c(=O)c2cc1OC | 0.227% (inactive) |  |
| CCCn1cnc2c1c(=O)n(CCCCC(C)=O)c(=O)n2C | 10.4% (inactive) |  |
| NC1[C@H]2CN(c3nc4c(cc3F)c(=O)c(C(=O)O)cn4-c3ccc(F)cc3F)C[C@@H]12 (stereo not given in full) | -15.4% (inactive) |  |
| COc1cc(C(=O)N2CCOCC2)cc(OC)c1OC | 6.89% (inactive) |  |
| C[C@@H](O)[C@H](N)C(=O)O | 11.4% [at 16.1 µM] (inactive) |  |
| O=c1cc[nH]c(=S)[nH]1 | 7.66% (inactive) |  |
| CCC(=O)Nc1ccc(O)cc1 | 11.2% (inactive) |  |
| CC[N+](CC)(CC)CCOc1ccc(/C=C/c2ccccc2)cc1 | -23.2% (inactive) |  |
| NS(=O)(=O)c1cc2c(cc1Cl)NC(CSCc1ccccc1)=NS2(=O)=O | -3.59% (inactive) |  |
| Cc1ccc2nc(N)[nH]c(=O)c2c1Sc1ccncc1 | -4.73% (inactive) |  |
| O=Cc1ccccc1C=O | -3.96% (inactive) |  |
| CN1[C@@H]2CC(OC(=O)[C@H](CO)c3ccccc3)C[C@H]1[C@@H]1O[C@@H]12 (stereo not given in full) | 6.58% (inactive) |  |
| CNC(=O)Oc1ccc2c(c1)[C@]1(C)CCN(C)[C@@H]1N2C | 19.6% (inactive) |  |
